Data: PubChem BioAssay AID434958 (Southern Research Specialized Biocontainment Screening …, 2010)
The whole screen tested about 1,200 compounds, of which about 400 (33%) were called active. The rule behind the calls is not given here. Only a sample is shown. Entries with a potency or affinity are not part of this list.

Assay: mammalian cell cytotoxicity, dose response, cytotoxicity control (AID 434958);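 note: cells exposed to compound for 72 hours before readout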
Conditions: cytotoxicity counter-screen; series mostly up to 40 µM

SMILES	outcome
O=C(CNC(=O)c1ccc(Br)cc1)NCC(=O)OCc1ccc(Cl)cc1	inactive
O=C(CSC1CS(=O)(=O)c2cc([N+](=O)[O-])ccc21)NNC(=O)c1ccccc1 (stereo not given)	inactive
O=C1O/C(=C/c2ccccc2)N=C1c1ccccc1	inactive
NNC(=S)Nc1ccc(C(F)(F)F)cc1Cl	inactive
CCCOc1ccc(C2Nc3cccc4cccc(c34)N2)cc1	inactive
Cc1cccc(NC(=O)c2cc3ccccc3c(=O)o2)n1	inactive
O=C(CCSc1nnc(-c2ccncc2)o1)Nc1ccccc1Cl	inactive
COc1cccc(/C=N/Nc2nc(N3CCCC3)nc(N3CCCC3)n2)c1O	inactive
O=C(CSc1ncn[nH]1)Nc1cccc2ccccc12	inactive
COc1cccc(/C=N/NC(N)=S)c1OS(=O)(=O)c1ccccc1	inactive
COC(=O)c1ccccc1NC(=O)CSCC(=O)Nc1ccc(F)cc1	inactive
Cc1ccc(N=Cc2c(O)ccc3ccccc23)cc1F	inactive
COc1ccccc1/C=N/NC(=S)Nc1cccnc1	inactive
CONC(=O)c1cc(OCC(F)(F)F)ccc1OCC(F)(F)F	inactive
COC(=O)c1cccc(NC(=S)NCCC2=CCCCC2)c1	inactive
O=C(NCC1COc2ccccc2O1)C1CCC(CNc2c(N3CCCCC3)c(=O)c2=O)CC1 (stereo not given)	inactive
Cc1ccc(-n2ncc(-c3nnc(SCC(=O)NC4CCCC4)o3)c2N)cc1C	inactive
COc1cc(C(F)(F)F)nc2ccc(C#CCOC(=O)Nc3ccccc3)cc12	inactive
O=C(CN1CCC(O)(c2ccc3c(c2)OCO3)CC1)OC1CCCCC1	inactive
COc1ccc(C(=O)Nc2nc3ccc(OC)cc3s2)cc1	inactive
COc1ccc2nc(NC(=O)c3ccc(Br)s3)sc2c1	inactive
O=C(COC(=O)c1ccc([N+](=O)[O-])s1)NCc1ccc(F)cc1	inactive
CCOc1ccc(NC(=S)Nc2cccnc2)cc1	inactive

SMILES	outcome
Cc1c(C(=O)Nc2cccnc2)oc2ccc(Br)cc12	inactive
COc1cc(NC(=O)C2CCCCC2)c(OC)cc1NC(=O)CN1CCCCC1	inactive
Cc1ccc(S(=O)(=O)NCCCCCC(=O)Nc2nccs2)cc1	inactive
Cc1nnc(SCc2ccc(C(=O)Nc3cc(Cl)ccc3C)cc2)s1	inactive
COc1ccc(C(=O)Nc2ccc(C(=O)OCC(=O)c3ccccc3)cc2)cc1	inactive
CCc1ccc2nc(/N=C(\N)NC(=O)c3ccccc3)nc(C)c2c1	inactive
O=S1(=O)CCO[C@H]2Cc3ccccc3[C@H]2N1Cc1ccc(Cl)cc1	inactive
Cc1ccc(SCCNC(=O)c2ccc(C)c([N+](=O)[O-])c2)cc1	inactive
Cc1ccc(NC(=O)O/N=C/c2c(C)nn(C(C)(C)C)c2C)cc1Cl	inactive
COc1ccc(-c2csc(NC(=O)c3c(C)noc3C)n2)cc1	inactive
O=C1CCNc2c(Cl)cccc21	inactive
Cc1ccc(NC(=O)CSc2nnc([C@@H]3CCCN3C(=O)OC(C)(C)C)o2)c(C)c1	inactive
CCCCCNCc1cccc(Br)c1	inactive
O=C1C2CCN(CC2)C1Cc1ccc(OCCOc2ccccc2)cc1 (stereo not given)	inactive
Nc1ccc(C(=O)O)c(O)c1	inactive
COc1ccc(C(=O)NC(=S)Nc2ccc(S(=O)(=O)Nc3cc(C)on3)cc2)cc1OC	inactive
Cc1nn(C)c(C(=O)NC(=S)Nc2ccccc2Br)c1Cl	inactive
Cc1cc(C(=O)Nc2nnc(-c3ccccc3)s2)no1	inactive
CCOc1ccc(-c2nnc(-c3cccs3)o2)cc1OCC	inactive
CC(=O)c1c(C)[nH]c(C(=O)OCC(=O)Nc2nnc(-c3ccccc3)o2)c1C	inactive
Cc1ccc(NC(=O)CCS(=O)(=O)c2cccc3nonc23)cc1	inactive
O=C(Nc1ccc(F)cc1)c1sc2cc(C(F)(F)F)cnc2c1-c1cccs1	inactive
O=C(OCC(=O)c1ccc[nH]1)C1=COCCO1	inactive

SMILES	outcome
COc1ccc(C(=O)n2c(SC)nc3cc4c(cc32)OCCO4)cc1	inactive
Cc1ccc(OC(=O)COc2ccccc2)c(-n2nc3ccccc3n2)c1	inactive
N#Cc1c(SCC(=O)O)nc(N2CCCCC2)c2c1CCCC2	inactive
Cc1cccc(C)c1OCC(=O)NNC(=O)CNC(=O)c1ccc(OC(F)F)cc1	inactive
CCn1c(SCc2nc(-c3cccs3)no2)nnc1-c1c[nH]c2ccccc12	inactive
C=C(C)COc1ccc(-c2nc(N)ncc2Oc2ccc(OC)cc2)c(O)c1	inactive
COc1cccc(CNC(=O)C(Cc2ccccc2)n2cccc2)c1 (stereo not given)	inactive
CC(=O)C1=C(C)NC(SCC(=O)c2ccccc2)=C(C#N)C1CC(C)C (stereo not given)	inactive
Nc1nc2ccccc2n1C(=O)c1cccs1	inactive
COCCNC(=O)COc1ccc(Oc2ccccc2)cc1	inactive
O=C(COc1ccccc1)NNC(=O)c1cc2ccccc2oc1=O	inactive
O=C1Nc2c(ccc(Cl)c2Cl)C(=O)C1(F)c1ccccc1 (stereo not given)	inactive
CCOC(=O)c1cnn(-c2ncnc3sc4c(c23)CCC4)c1N	inactive
Cc1cc(C(=O)Nc2ccc(Br)cc2F)n(-c2ccccc2)n1	inactive
Cc1cc(=O)n2c(-c3ccccc3C)n[nH]c2n1	inactive
CC(=O)Nc1ccc(S(=O)(=O)Nc2cccc3cccnc23)cc1	inactive
Cc1ccc(NC(=O)/C=C\C(=O)O)c([N+](=O)[O-])c1	inactive
Cc1ccc(C)c(SCC(=O)OCC(=O)N2CC(C)OC(C)C2)c1 (stereo not given)	inactive
COc1ccccc1CNC(=O)COC(=O)C1=COCCO1	inactive
O=C(CC1SC(=O)NC1=O)Oc1ccc(/C=N/NC(=O)c2ccccc2O)cc1 (stereo not given)	inactive
Cc1oc(C(C)(C)C)cc1C(=O)Nc1ccc2c(c1)OCCO2	inactive
CCOC(=O)c1ccc(NC(=O)Cc2coc3cc4c(cc23)CCC4)cc1	inactive
COc1ccc2[nH]c3c(c2c1)CCN=C3C	inactive

SMILES	outcome
O=C(COC(=O)C1CC1)c1c[nH]c2ccccc12	inactive
C=CCN(C(=O)CN1CCOCC1)c1nc(C)c(-c2ccccc2)s1	inactive
N#CCOC(=O)/C=C/c1ccc2c(c1)OCO2	inactive
CCc1cc2c(-c3ccccc3)cc(=O)oc2cc1OC(C)C(C)=O (stereo not given)	inactive
COc1ccc(NC(=O)c2cc(Br)ccc2Cl)c(OC)c1	inactive
COc1cc(NC(=O)c2cccc(Cl)c2)c(OC)cc1NC(=O)CN1CCCCC1	inactive
Cc1cccc(NC(=S)NC2CC3C=CC2C3)c1 (stereo not given)	inactive
CCSc1nnc(NC(=O)Cn2cnc3ccccc3c2=O)s1	inactive
CCC(C(=O)NC1C(=O)N2C(C(=O)O)=C(CSc3nnc(C)s3)CSC12)c1ccccc1 (stereo not given)	inactive
Cn1nnnc1SCC(=O)Nc1ccccc1[N+](=O)[O-]	inactive
Cc1ccc(-n2nnnc2Sc2nc([N+](=O)[O-])nn2C)c(C)c1	inactive
O=C(Nc1ccccc1)Nc1csc2ccccc12	inactive
O=C(NC1CCCCC1)C1CCN(c2nccs2)CC1	inactive
O=C(NC1c2ccccc2-c2ccccc21)c1ccco1	inactive
C/C(=N/NC(=O)c1cccs1)c1ccc(NC(=O)COc2ccc(Cl)cc2)cc1	inactive
Cc1ccc(/C=N/NC(=O)c2cccs2)s1	inactive
CCOc1ccc2nc(NC(=O)c3cnccn3)sc2c1	inactive
Cc1cc(C)c(-c2c(O)c3ccccc3n(C)c2=O)c(C)c1	inactive
Cc1cc(Br)ccc1NC(=O)CN1C(=O)C2CC=CCC2C1=O (stereo not given)	inactive
COc1cc(OC)cc(-c2c(C#Cc3ccsc3)c3cc(-c4ccc(OC)nc4)ccc3n2C)c1	inactive
CCOc1cccc(=O)c2c(C)n(Cc3ccccc3)c(C)c12	inactive
CCOc1cc(N2CCOCC2)c(OCC)cc1NC(=O)c1cc(C)cc(C)c1	inactive
Cn1c(=O)[nH]c(=O)c2c1nc(Br)n2CCC(=O)c1ccccc1	inactive

SMILES	outcome
C=CCSc1nnc2c(n1)OC(c1c(C)[nH]n(-c3ccccc3)c1=O)Nc1ccccc1-2 (stereo not given)	inactive
CCCCCc1ccc(-c2ccc(/C=C/C(N)=O)cc2)nc1	inactive
CN1c2ccccc2C(=O)NC1c1ccc([N+](=O)[O-])s1 (stereo not given)	inactive
Cc1cccc(Cl)c1NC(=S)NN	inactive
CCOC(=O)c1sc(NC(=O)Cn2nnc3sc4c(c3c2=O)CCC(C(C)(C)C)C4)nc1C (stereo not given)	inactive
CC1CCCN(C(=O)C2CCN(c3ncnc4c3nc3n4CCCCC3)CC2)C1 (stereo not given)	inactive
CCOC(=O)NC1c2ccccc2Oc2ccccc21	inactive
O=C(NNC(=O)c1ccc(Oc2cc(Cl)cc(Cl)c2)o1)c1ccccc1	inactive
CC(=O)c1ccccc1OCCOc1ncnc2sccc12	inactive
COc1ccc([N+](=O)[O-])cc1NS(=O)(=O)c1ccc(C(=O)N2CCCC2)cc1	inactive
CC(=O)c1ccc(NC(=S)Nc2ccc(N3CCOCC3)cc2)cc1	inactive
O=C(Cc1ccccc1)NC(=S)Nc1ccc(N2CCCCC2)cc1	inactive
Cc1ccc(CNC(=O)c2cn(C)c3ccc(S(=O)(=O)N4CCOCC4)cc3c2=O)cc1	inactive
Cc1cccc2nc(COc3ccc4ccccc4c3Br)cn12	inactive
COC(=O)C1=C(C)NC(=O)/C1=C\c1cc(C)n(-c2cc(C)cc(C)c2)c1C	inactive
CCOC(=O)CNC(=O)c1cccnc1Oc1ccc(Cl)cc1	inactive
COc1ccccc1NS(=O)(=O)c1cccc(N2CC(O)=C(c3ccccc3)C2=N)c1	inactive
O=C(CCN1C(=O)c2ccccc2S1(=O)=O)Nc1ccc(Cl)cc1	inactive
CCC(=O)NC(=S)Nc1ccc(NC(=O)c2ccccc2[N+](=O)[O-])cc1	inactive
CC(/C=N/NC(=O)c1cc(-c2cccs2)[nH]n1)=C\c1ccccc1	inactive
Cc1ccc(C)c(SCc2noc(C(=O)NCC3CCCO3)c2C(=O)O)c1 (stereo not given)	inactive
O=C(O)Cc1csc(Nc2cccc(Cl)c2)n1	inactive
COC(=O)c1ccc(/C=N/Nc2nc(-c3ccc(C)cc3)cs2)cc1	inactive
